Source: PubChem BioAssay AID1159580 (chemical genetic matrix, 2015)
About 2,000 (36%) of roughly 5,500 compounds were called active. Not shown: some 18% with an inconclusive outcome. Rule as the data show it: active = normalized growth mostly below about 0.91 (no sharp cut-off); inconclusive = no clear call, values can overlap the other calls; inactive = mostly above about 0.92. The list shows a part of the results.

Test: chemical genetic growth profiling, strain panel (AID 1159580);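 also: tested at 20 µM; growth read once vehicle control cultures reached saturation at 30 °C; 1 = growth at the plate median or of vehicle wells; lower values mean less growth of the strain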
Details: S. cerevisiae deletion strains, growth OD

Measured: normalized growth

COC1=CC(=O)C(O)=C/C1=C\C=C\c1ccccc1
active: locus YAL021C, strain ccr4, hits give low values 0.0637 | locus YAL026C, strain drs2, hits give low values 0.0627 | locus YAL030W, strain snc1, hits give low values 0.0587 | locus YBL061C, strain skt5, hits give low values 0.0684 | locus YBR009C, strain hhf1, hits give low values 0.0623 | locus YBR023C, strain chs3, hits give low values 0.075 | locus YBR171W, strain sec66, hits give low values 0.0792 | locus YBR231C, strain swc5, hits give low values 0.0663 | locus YBR279W, strain paf1, hits give low values 0.068 | locus YCL011C, strain gbp2, hits give low values 0.0594 | locus YCL016C, strain dcc1, hits give low values 0.0807 | locus YCL061C, strain MRC1, hits give low values 0.0651 | locus YCL069W, strain vba3, hits give low values 0.064 | locus YCR088W, strain abp1, hits give low values 0.0619 | locus YDL005C, strain med2, hits give low values 0.0757 | locus YDL040C, strain nat1, hits give low values 0.244 | locus YDR001C, strain nth1, hits give low values 0.0607 | locus YDR069C, strain doa4, hits give low values 0.068 | locus YDR137W, strain rgp1, hits give low values 0.292 | locus YDR159W, strain sac3, hits give low values 0.166 | locus YDR195W, strain ref2 0.115 | locus YDR297W, strain sur2, hits give low values 0.0591 | locus YDR334W, strain swr1, hits give low values 0.0652 | locus YDR335W, strain msn5, hits give low values 0.0631 | locus YDR392W, strain spt3, hits give low values 0.0929 | locus YEL003W, strain gim4, hits give low values 0.0583 | locus YEL037C, strain rad23, hits give low values 0.0597 | locus YEL061C, strain CIN8 (second series), hits give low values 0.064 | locus YER015W, strain faa2, hits give low values 0.0626 | locus YER016W, strain bim1, hits give low values 0.0792 | locus YER111C, strain swi4, hits give low values 0.076 | locus YER155C, strain BEM2 (second series), hits give low values 0.0935 | locus YFR010W, strain ubp6, hits give low values 0.0686 | locus YGL167C, strain pmr1, hits give low values 0.0977 | locus YGL173C, strain kem1, hits give low values 0.0694 | locus YGL227W, strain vid30, hits give low values 0.0665 | locus YGL240W, strain doc1, hits give low values 0.0868 | locus YGL253W, strain hxk2, hits give low values 0.0562 | locus YHR013C, strain ard1, hits give low values 0.205 | locus YHR027C, strain rpn1, hits give low values 0.064 | locus YHR030C, strain SLT2, hits give low values 0.114 | locus YHR079C, strain IRE1, hits give low values 0.111 | locus YHR142W, strain chs7, hits give low values 0.0751 | locus YJL092W, strain hpr5, hits give low values 0.0609 | locus YJL095W, strain BCK1 (second series), hits give low values 0.0603 | locus YJL095W, strain BCK1, hits give low values 0.104 | locus YJL115W, strain asf1, hits give low values 0.0766 | locus YJL129C, strain trk1, hits give low values 0.0861 | locus YJL154C, strain vps35, hits give low values 0.0623 | locus YJL164C, strain tpk1, hits give low values 0.0609 | locus YJL166W, strain qcr8, hits give low values 0.0637 | locus YJL187C, strain SWE1, hits give low values 0.0601 | locus YJR066W, strain TOR1, hits give low values -0.00301 | locus YKL160W, strain elf1, hits give low values 0.073 | locus YKR026C, strain gcn3, hits give low values 0.0653 | locus YKR091W, strain srl3, hits give low values 0.0623 | locus YLL001W, strain dnm1, hits give low values 0.0646 | locus YLL026W, hits give low values 0.0594 | locus YLL041C, strain sdh2, hits give low values 0.0594 | locus YLR027C, strain aat2, hits give low values 0.0574 | locus YLR113W, strain HOG1, hits give low values 0.173 | locus YLR221C, strain rsa3, hits give low values 0.0618 | locus YLR258W, strain gsy2, hits give low values 0.0601 | locus YLR262C, strain YPT6 (second series), hits give low values 0.0834 | locus YLR320W, strain mms22, hits give low values 0.0845 | locus YLR342W, strain FKS1, hits give low values 0.0656 | locus YLR357W, strain rsc2, hits give low values 0.127 | locus YLR370C, strain arc18, hits give low values 0.0611 | locus YLR384C, strain iki3, hits give low values 0.0607 | locus YML120C, strain ndi1, hits give low values 0.0568 | locus YMR058W, strain fet3, hits give low values 0.0632 | locus YMR125W, strain sto1, hits give low values 0.0692 | locus YMR129W, hits give low values 0.0614 | locus YMR205C, strain PFK2, hits give low values 0.088 | locus YMR231W, strain pep5, hits give low values 0.068 | locus YNL071W, strain lat1, hits give low values 0.0619 | locus YNL183C, strain NPR1, hits give low values -0.000893 | locus YNL209W, strain ssb2, hits give low values 0.0644 | locus YNL248C, strain rpa49, hits give low values 0.0693 | locus YNL322C, strain KRE1 (second series), hits give low values 0.068 | locus YNR049C, strain mso1, hits give low values 0.0603 | locus YOR001W, strain rrp6, hits give low values 0.069 | locus YOR070C, strain gyp1, hits give low values 0.0623 | locus YOR080W, strain dia2, hits give low values 0.0977 | locus YOR083W, strain WHI5, hits give low values 0.0654 | locus YOR106W, strain vam3, hits give low values 0.0683 | locus YOR231W, strain MKK1, hits give low values 0.109 | locus YOR265W, strain rbl2, hits give low values 0.0614 | locus YOR270C, strain vph1, hits give low values 0.0968 | locus YOR290C, strain snf2, hits give low values 0.0813 | locus YPL051W, strain arl3, hits give low values 0.0697 | locus YPL078C, strain atp4, hits give low values 0.0641 | locus YPL106C, strain sse1, hits give low values 0.102 | locus YPL240C, strain hsp82, hits give low values 0.0581 | locus YPL256C, strain CLN2, hits give low values 0.131
